Data on 46 targets can be found in the supplement of paper PMC11001985.

Unmarked numbers belong to inactive results.

Compound in the assay: C#CCNC(=O)CCSSCCC(=O)NCCc1ccc(C=O)c(C=O)c1
Kind of assay: lysine labeling ratio R10:1 (500 µM / 50 µM probe), SILAC-ABPP in living cells; higher = lower intrinsic lysine reactivity toward the probe, active = 2 or less. Particulars: HeLa; probe concentrations 500 vs 50 µM. Summed up: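 For each lysine, R is the median over forward and reverse replicates of the filtered median MS1 peptide ratio of high probe to low probe. The probe, an alkyne-tagged, disulfide-linked lysine probe, was given at 500 µM or 50 µM to living SILAC light and heavy HeLa cells in PBS at room temperature, with label swaps. Values are capped at 20.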

Sequence of UniProt P06756 (P06756 whole entry): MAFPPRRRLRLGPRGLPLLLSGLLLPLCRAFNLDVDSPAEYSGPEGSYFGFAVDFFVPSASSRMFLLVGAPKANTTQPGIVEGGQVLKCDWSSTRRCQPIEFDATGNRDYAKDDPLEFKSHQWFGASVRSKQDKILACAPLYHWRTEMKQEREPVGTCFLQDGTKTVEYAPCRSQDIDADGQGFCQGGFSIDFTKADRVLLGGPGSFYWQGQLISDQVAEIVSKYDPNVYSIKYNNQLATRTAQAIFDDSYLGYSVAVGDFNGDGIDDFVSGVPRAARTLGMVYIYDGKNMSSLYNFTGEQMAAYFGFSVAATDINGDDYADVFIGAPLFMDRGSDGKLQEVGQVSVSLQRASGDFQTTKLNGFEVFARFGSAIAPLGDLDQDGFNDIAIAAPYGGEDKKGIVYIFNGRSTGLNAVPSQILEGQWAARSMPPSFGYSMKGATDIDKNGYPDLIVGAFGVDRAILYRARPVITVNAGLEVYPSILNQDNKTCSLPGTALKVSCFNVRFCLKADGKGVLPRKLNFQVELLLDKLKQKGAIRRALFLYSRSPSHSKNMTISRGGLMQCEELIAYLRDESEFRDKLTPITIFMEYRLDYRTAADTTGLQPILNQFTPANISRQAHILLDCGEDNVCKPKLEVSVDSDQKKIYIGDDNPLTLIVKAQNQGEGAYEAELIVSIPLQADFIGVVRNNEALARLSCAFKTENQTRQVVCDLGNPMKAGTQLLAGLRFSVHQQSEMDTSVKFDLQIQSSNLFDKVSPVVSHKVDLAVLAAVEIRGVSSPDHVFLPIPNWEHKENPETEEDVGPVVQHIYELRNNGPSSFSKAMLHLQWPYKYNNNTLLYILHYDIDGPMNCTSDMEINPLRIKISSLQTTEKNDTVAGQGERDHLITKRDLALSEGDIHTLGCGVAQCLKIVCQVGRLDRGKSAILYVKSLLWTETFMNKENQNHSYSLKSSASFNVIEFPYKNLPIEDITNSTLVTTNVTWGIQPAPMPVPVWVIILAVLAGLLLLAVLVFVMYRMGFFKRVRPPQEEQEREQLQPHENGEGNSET
Sequence of UniProt P05787 (P05787 whole entry): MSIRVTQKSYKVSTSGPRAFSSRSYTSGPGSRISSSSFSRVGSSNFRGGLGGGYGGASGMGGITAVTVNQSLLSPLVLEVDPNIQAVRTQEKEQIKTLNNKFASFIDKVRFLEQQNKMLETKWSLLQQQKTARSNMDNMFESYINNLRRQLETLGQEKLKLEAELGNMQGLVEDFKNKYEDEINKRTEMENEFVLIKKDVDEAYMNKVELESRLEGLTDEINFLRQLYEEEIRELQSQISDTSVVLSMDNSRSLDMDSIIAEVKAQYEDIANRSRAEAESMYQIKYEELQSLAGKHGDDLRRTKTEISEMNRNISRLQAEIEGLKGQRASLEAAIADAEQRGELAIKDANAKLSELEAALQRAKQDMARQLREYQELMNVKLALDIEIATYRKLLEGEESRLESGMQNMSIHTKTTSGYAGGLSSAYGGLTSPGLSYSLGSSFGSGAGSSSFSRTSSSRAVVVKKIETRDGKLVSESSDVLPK
Sequence of UniProt Q86UP2 (Q86UP2 whole entry): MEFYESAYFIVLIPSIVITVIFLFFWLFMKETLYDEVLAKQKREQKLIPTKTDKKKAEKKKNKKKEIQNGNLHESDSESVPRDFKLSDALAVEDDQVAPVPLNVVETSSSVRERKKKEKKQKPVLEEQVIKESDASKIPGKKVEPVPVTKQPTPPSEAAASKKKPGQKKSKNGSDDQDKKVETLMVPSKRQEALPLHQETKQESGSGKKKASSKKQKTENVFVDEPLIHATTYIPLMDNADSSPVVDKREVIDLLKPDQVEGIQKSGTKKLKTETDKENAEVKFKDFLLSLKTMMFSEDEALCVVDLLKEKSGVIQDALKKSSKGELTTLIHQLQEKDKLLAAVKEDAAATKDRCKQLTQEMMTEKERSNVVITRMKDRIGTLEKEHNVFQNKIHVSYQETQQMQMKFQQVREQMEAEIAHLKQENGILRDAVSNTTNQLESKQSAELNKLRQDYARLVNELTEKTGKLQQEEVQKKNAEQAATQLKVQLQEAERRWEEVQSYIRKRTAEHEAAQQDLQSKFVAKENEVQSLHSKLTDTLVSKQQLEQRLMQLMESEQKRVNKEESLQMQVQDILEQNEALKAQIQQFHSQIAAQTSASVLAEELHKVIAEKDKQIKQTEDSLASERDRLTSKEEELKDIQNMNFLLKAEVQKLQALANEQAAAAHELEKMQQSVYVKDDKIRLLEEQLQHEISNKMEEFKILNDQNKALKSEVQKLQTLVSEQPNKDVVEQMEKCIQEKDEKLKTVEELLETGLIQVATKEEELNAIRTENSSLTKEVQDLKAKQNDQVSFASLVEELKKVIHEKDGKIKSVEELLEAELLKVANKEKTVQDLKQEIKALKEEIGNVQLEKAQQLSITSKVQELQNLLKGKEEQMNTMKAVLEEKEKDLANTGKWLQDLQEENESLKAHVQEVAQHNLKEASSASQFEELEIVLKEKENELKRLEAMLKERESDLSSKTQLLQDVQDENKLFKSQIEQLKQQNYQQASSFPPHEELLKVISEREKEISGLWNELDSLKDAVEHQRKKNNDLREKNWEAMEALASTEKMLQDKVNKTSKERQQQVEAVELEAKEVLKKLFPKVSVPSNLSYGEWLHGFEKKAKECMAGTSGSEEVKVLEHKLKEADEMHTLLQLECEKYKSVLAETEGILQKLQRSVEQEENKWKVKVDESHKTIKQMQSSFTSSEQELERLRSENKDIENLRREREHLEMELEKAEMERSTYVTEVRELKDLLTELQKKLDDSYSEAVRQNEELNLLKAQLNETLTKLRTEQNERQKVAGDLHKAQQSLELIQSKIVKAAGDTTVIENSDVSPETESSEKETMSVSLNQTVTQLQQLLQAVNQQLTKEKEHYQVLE
Sequence of UniProt O00571 (O00571 whole entry, looked up): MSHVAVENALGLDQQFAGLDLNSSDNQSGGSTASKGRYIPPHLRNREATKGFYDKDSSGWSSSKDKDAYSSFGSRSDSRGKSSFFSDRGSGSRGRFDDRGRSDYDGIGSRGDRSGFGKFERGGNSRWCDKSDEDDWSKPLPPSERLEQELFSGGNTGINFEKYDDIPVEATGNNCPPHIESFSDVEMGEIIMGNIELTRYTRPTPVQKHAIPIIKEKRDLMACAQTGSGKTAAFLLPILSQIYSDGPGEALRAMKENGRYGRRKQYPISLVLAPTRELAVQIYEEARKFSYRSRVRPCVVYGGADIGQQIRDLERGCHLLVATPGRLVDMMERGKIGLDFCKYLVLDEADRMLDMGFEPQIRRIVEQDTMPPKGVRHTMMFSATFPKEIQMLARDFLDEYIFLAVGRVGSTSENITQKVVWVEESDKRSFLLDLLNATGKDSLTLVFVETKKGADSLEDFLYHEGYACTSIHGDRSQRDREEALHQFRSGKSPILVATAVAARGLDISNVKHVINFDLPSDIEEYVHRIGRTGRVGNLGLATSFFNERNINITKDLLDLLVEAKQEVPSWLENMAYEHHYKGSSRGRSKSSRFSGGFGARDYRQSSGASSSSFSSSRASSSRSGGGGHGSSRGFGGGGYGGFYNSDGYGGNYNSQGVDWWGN
Sequence of UniProt P04083 (P04083 whole entry): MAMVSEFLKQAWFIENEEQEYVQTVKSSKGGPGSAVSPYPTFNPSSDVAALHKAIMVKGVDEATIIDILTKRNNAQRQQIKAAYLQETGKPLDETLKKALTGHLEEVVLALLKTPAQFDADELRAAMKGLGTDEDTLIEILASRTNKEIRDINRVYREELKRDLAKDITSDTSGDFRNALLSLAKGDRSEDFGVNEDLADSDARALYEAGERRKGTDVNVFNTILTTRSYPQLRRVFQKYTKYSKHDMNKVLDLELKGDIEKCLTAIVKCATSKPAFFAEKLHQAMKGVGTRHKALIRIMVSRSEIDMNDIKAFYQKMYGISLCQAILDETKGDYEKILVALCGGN
Sequence of UniProt Q96JJ7 (Q96JJ7 whole entry): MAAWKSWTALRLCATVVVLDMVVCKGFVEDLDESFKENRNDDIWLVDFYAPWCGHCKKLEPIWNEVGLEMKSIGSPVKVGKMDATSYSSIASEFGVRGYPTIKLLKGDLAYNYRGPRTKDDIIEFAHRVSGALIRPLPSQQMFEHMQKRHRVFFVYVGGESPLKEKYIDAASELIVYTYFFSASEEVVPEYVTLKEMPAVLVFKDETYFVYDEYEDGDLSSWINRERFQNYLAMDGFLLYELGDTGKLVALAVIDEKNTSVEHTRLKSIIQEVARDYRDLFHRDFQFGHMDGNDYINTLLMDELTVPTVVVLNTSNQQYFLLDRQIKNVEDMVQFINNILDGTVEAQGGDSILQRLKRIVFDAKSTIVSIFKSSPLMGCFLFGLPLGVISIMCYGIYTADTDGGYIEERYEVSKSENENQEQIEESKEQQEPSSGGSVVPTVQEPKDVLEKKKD
Sequence of UniProt P60228 (P60228 whole entry): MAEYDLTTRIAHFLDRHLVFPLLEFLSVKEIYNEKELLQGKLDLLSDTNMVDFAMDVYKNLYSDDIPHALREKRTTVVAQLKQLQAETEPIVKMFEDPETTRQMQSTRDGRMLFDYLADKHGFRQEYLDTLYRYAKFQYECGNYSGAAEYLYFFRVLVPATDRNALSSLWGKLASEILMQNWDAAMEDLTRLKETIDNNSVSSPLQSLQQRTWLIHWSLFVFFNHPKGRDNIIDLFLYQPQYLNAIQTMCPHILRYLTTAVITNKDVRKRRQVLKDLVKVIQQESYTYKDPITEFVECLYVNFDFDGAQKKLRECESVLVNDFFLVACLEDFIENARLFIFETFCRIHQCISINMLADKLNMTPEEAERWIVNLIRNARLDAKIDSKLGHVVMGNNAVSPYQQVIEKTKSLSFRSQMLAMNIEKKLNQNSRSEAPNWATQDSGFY
Sequence of UniProt Q9Y3C8 (Q9Y3C8 whole entry): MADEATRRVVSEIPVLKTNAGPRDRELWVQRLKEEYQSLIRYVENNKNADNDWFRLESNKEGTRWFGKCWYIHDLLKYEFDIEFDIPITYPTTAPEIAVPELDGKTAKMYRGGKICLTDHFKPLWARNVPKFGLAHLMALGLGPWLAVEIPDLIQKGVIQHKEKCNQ

For “PPT1 (lysine site: K191) (UniProt P50897)”, the “lysine labeling ratio R10:1” value was 1.31 (active).

“ATP1B1 (lysine site: K216) (UniProt P05026)”: the “lysine labeling ratio R10:1” value is 4.23.

UniProt P05787 (lysine site: K207): the “lysine labeling ratio R10:1” value is 3.47.

Regarding “ANXA1 (lysine site: K214) (UniProt P04083)”, the “lysine labeling ratio R10:1” value was 6.33.

“SERPINH1 (lysine site: K413) (UniProt P50454)”: the “lysine labeling ratio R10:1” value was 4.84.

“LAMC1 (lysine site: K1329) (UniProt P11047)”: the “lysine labeling ratio R10:1” value was 1.2 (active).

On to “CCT7 (lysine site: K320) (UniProt Q99832)”, for which the “lysine labeling ratio R10:1” value was 2.53.

Take “IQGAP1 (lysine site: K368) (UniProt P46940)”: the “lysine labeling ratio R10:1” value is 3.38.

As for UniProt O95084 (lysine site: K331), the “lysine labeling ratio R10:1” value was 4.02.

On to UniProt Q15149 (lysine site: K1573), for which the “lysine labeling ratio R10:1” value was 2.01.

Take “ITGAV (lysine site: K514) (UniProt P06756)”: the “lysine labeling ratio R10:1” value was 0.678 (active).

“HMGN2 (lysine site: K16) (UniProt P05204)”: the “lysine labeling ratio R10:1” value is 1.78 (active).

With “UFC1 (lysine site: K33) (UniProt Q9Y3C8)”, the “lysine labeling ratio R10:1” value was 3.81.

Consider “KTN1 (lysine site: K543) (UniProt Q86UP2)”, for which the “lysine labeling ratio R10:1” value was 5.74.

On to “EHD2 (lysine site: K491) (UniProt Q9NZN4)”, for which the “lysine labeling ratio R10:1” value was 1.25 (active).

For the target “ITGAV (lysine site: K446) (UniProt P06756)”, the “lysine labeling ratio R10:1” value was 2.59.

In the case of “EPHB4 (lysine site: K486) (UniProt P54760)”, the “lysine labeling ratio R10:1” value is 4.21.

With “TFRC (lysine site: K180) (UniProt P02786)”, the “lysine labeling ratio R10:1” value was 2.39.

In the case of “HNRNPM (lysine site: K69) (UniProt P52272)”, the “lysine labeling ratio R10:1” value is 3.38.

Turning to “IGF2R (lysine site: K1776) (UniProt P11717)”, the “lysine labeling ratio R10:1” value is 2.48.

With “CCT6A (lysine site: K530) (UniProt P40227)”, the “lysine labeling ratio R10:1” value is 4.16.

“HNRNPA1 (lysine site: K166) (UniProt P09651)”: the “lysine labeling ratio R10:1” value was 7.94.

For “VIM (lysine site: K439) (UniProt P08670)”, the “lysine labeling ratio R10:1” value is 8.7.

On to UniProt Q15149 (lysine site: K2154), for which the “lysine labeling ratio R10:1” value is 1.47 (active).

Turning to “DDX3X (lysine site: K66) (UniProt O00571)”, the “lysine labeling ratio R10:1” value was 1.78 (active).

“CD46 (lysine site: K224) (UniProt P15529)”: the “lysine labeling ratio R10:1” value is 6.48.

For the target “XRCC6 (lysine site: K516) (UniProt P12956)”, the “lysine labeling ratio R10:1” value is 0.712 (active).

Consider “FLNA (lysine site: K1593) (UniProt P21333)”, for which the “lysine labeling ratio R10:1” value is 2.69.

Turning to “BTN2A1 (lysine site: K101) (UniProt Q7KYR7)”, the “lysine labeling ratio R10:1” value is 2.46.

Turning to “HNRNPU (lysine site: K551) (UniProt Q00839)”, the “lysine labeling ratio R10:1” value was 1.98 (active).

For the target “HSPD1 (lysine site: K130) (UniProt P10809)”, the “lysine labeling ratio R10:1” value is 4.23.

Consider “SEMA4D (lysine site: K104) (UniProt Q92854)”, for which the “lysine labeling ratio R10:1” value was 0.575 (active).

With UniProt Q9UHN6 (lysine site: K1262), the “lysine labeling ratio R10:1” value is 2.6.

Turning to “KPNB1 (lysine site: K376) (UniProt Q14974)”, the “lysine labeling ratio R10:1” value was 2.54.

For the target UniProt P05787 (lysine site: K472), the “lysine labeling ratio R10:1” value was 2.67.

As to “XRCC5 (lysine site: K265) (UniProt P13010)”, the “lysine labeling ratio R10:1” value was 3.42.

For “IGSF3 (lysine site: K888) (UniProt O75054)”, the “lysine labeling ratio R10:1” value was 4.12.

Consider “MYH10 (lysine site: K1782) (UniProt P35580)”, for which the “lysine labeling ratio R10:1” value was 1.76 (active).

Take “CD82 (lysine site: K114) (UniProt P27701)”: the “lysine labeling ratio R10:1” value was 0.977 (active).

For the target “TNFRSF1A (lysine site: K107) (UniProt P19438)”, the “lysine labeling ratio R10:1” value was 1.07 (active).

Turning to “NPR3 (lysine site: K456) (UniProt P17342)”, the “lysine labeling ratio R10:1” value was 0.78 (active).

Turning to “PARK7 (lysine site: K188) (UniProt Q99497)”, the “lysine labeling ratio R10:1” value is 1.98 (active).

For UniProt P60228 (lysine site: K409), the “lysine labeling ratio R10:1” value is 2.54.

As for UniProt Q96JJ7 (lysine site: K119), the “lysine labeling ratio R10:1” value is 3.06.

For UniProt P62244 (lysine site: K60), the “lysine labeling ratio R10:1” value was 2.48.

As for “MYH9 (lysine site: K1775) (UniProt P35579)”, the “lysine labeling ratio R10:1” value is 3.47.
